Measurements: publication PMC12529666, “Dysregulation of AGO2-miRNA dynamics underlies the AGO2-associated Lessel–Kreienkamp syndrome”
Positions count from the first letter of the chain named.

Columns and labels:
Test in all cases: RNA Bind-n-Seq (nitrocellulose filter binding and sequencing); miR-122 guide loaded in AGO2; 60 min incubation; 30 mM Tris pH 8.0, 100 mM potassium acetate, 2 mM magnesium acetate, 0.5 mM TCEP, 0.005% NP-40, 0.01 mg/ml yeast tRNA; 3 nM AGO2-miR-122, 100 nM RNA library; 60; high values mean tight binding
Settings in all cases: protein: recombinant; tags: His6 (N-terminal, pFastBac HTA)
AGO2 L192P = AGO2 L192P (Homo sapiens, UniProt Q9UKV8 1-859, L192P;S387D;S824A;S828D;S831D;S834A)
How it was run: (§1)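 His-tagged AGO2 was expressed in Sf9 insect cells by baculovirus, loaded with a synthetic guide RNA, and purified by Ni-NTA and a biotinylated capture oligo. Bound RNA was extracted, reverse-transcribed, barcode-amplified and Illumina-sequenced. Fold enrichment is each sequence's read fraction divided by its input-library read fraction.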

AGO2 A367P = AGO2 A367P (Homo sapiens, UniProt Q9UKV8 1-859, A367P;S387D;S824A;S828D;S831D;S834A)
How it was run: as §1

AGO2 T357M = AGO2 T357M (Homo sapiens, UniProt Q9UKV8 1-859, T357M;S387D;S824A;S828D;S831D;S834A)
How it was run: as §1

AGO2 F182del = AGO2 F182del (Homo sapiens, UniProt Q9UKV8 1-859, S387D;S824A;S828D;S831D;S834A;del182-182)
How it was run: as §1

Sequence of AGO2 F182del (Q9UKV8 other isoform, or with tags, fused parts or gaps S387D;S824A;S828D;S831D;S834A;del182-182): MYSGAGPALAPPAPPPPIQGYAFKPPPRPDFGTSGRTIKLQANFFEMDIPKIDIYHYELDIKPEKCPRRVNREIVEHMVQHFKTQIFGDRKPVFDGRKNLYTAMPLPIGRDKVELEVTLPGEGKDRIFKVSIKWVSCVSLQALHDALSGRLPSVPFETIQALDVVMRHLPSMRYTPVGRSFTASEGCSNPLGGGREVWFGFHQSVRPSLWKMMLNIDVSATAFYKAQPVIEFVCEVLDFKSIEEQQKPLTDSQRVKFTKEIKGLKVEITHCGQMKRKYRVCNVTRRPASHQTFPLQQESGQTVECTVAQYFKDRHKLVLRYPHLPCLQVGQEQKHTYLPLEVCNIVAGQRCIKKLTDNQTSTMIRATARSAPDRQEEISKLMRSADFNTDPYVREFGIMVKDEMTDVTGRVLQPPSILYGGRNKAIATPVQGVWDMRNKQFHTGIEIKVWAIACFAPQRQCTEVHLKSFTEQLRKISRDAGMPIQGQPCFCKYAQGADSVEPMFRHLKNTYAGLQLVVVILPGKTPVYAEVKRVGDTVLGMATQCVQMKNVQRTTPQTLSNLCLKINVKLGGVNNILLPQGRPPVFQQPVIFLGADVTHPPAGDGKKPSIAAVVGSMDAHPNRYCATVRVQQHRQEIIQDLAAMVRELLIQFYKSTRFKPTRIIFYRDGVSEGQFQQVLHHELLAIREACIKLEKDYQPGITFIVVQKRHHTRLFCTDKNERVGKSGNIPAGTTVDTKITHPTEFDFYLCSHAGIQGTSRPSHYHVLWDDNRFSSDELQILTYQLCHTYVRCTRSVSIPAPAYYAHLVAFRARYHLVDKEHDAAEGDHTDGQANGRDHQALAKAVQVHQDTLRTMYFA
Sequence of AGO2 A367P (Q9UKV8 whole entry A367P/S387D/S824A/S828D/S831D/S834A): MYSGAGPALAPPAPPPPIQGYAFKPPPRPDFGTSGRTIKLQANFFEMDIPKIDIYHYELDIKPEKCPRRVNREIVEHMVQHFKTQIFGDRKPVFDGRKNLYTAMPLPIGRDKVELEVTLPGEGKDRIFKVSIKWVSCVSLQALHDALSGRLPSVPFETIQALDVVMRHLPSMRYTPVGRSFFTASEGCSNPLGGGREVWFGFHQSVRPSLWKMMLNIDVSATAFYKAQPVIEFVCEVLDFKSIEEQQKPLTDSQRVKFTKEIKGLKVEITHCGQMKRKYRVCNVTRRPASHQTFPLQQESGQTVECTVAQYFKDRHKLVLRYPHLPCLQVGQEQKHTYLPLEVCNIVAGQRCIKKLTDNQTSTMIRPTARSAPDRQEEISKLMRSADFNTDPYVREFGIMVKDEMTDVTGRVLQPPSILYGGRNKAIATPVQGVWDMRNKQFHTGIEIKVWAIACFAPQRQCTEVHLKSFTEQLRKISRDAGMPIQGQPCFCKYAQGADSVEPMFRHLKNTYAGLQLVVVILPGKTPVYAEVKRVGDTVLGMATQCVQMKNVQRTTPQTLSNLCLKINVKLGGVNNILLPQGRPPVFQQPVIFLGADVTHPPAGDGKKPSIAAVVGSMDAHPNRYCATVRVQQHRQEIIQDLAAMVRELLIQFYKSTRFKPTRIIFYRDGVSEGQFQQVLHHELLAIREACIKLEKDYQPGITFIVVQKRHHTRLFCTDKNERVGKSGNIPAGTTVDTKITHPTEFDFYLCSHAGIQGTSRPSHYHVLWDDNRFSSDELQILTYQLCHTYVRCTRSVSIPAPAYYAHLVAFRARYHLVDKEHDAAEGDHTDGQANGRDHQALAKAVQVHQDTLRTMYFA
Sequence of AGO2 L192P (Q9UKV8 whole entry L192P/S387D/S824A/S828D/S831D/S834A): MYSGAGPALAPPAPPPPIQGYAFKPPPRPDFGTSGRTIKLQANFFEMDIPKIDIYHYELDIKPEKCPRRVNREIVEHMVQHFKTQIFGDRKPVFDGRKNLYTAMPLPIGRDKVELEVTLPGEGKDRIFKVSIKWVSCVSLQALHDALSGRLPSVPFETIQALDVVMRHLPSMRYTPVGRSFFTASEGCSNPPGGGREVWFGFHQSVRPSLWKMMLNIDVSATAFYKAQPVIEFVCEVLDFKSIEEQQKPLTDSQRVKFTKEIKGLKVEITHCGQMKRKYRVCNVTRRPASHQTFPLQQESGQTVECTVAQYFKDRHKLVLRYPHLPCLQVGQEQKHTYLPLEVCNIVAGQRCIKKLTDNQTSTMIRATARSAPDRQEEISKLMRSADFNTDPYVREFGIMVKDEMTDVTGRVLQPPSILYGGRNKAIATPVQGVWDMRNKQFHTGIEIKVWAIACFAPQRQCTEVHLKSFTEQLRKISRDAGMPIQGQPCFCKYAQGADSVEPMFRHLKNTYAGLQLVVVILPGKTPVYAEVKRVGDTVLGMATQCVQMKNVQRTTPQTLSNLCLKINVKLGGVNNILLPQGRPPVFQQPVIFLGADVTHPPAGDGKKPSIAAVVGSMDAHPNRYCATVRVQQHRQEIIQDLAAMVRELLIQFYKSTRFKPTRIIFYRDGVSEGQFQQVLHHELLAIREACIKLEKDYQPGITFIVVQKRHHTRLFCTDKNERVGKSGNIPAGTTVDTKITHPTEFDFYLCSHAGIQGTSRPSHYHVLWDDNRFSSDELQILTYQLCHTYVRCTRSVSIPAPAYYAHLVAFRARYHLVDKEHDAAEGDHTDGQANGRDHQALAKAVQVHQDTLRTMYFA
Sequence of AGO2 T357M (Q9UKV8 whole entry T357M/S387D/S824A/S828D/S831D/S834A): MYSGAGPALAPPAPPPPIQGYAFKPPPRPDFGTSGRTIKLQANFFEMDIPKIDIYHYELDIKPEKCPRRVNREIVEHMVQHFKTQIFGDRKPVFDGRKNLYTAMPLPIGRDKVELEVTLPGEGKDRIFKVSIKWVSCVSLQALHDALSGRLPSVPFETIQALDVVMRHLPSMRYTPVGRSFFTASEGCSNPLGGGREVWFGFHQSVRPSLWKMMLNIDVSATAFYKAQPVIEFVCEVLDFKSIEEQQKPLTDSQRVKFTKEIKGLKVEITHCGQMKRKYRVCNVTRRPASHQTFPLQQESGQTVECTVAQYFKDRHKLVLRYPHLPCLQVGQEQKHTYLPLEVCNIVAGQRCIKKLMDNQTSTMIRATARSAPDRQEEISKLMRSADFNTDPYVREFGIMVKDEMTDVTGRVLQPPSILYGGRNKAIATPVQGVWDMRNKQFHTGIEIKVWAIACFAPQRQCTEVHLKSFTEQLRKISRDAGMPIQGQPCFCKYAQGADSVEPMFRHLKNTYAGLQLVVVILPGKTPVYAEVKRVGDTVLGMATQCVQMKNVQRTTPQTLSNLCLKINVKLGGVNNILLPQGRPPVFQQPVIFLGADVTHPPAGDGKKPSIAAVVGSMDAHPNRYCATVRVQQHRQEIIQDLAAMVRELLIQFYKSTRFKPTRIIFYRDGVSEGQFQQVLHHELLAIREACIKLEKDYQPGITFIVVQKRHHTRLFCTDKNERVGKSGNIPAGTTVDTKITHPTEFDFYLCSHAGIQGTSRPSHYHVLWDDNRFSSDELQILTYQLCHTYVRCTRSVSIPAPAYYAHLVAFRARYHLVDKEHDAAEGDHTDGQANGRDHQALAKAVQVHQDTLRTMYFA

B1: GCGCCTTG (ssRNA)
RNA 1: GAGUUCUACAGUCCGACGAUCCCAACGCGCCUUGCACCUGGAAUUCUCGGGUGCCAA
RNA 2: UGGAGUGUGACAAUGGUGUUUG
DNA 1: GATCGTCGGACTGTAGAACTC
DNA 2: TTGGCACCCGAGAATTCCA
modifications: constant regions annealed to DNA blockers; guide miR-122 5' phosphate
binding signal (AGO2 L192P): 0.365 fold enrichment over input | binding signal (AGO2 A367P): 0.15 fold enrichment over input | binding signal (AGO2 T357M): 0.532 fold enrichment over input

B2: ATGTTCTA (ssRNA)
RNA 1: B1 RNA 1 with G27A, C28U, C30U, C31U, U32C, G34A
RNA 2: UGGAGUGUGACAAUGGUGUUUG
DNA 1: GATCGTCGGACTGTAGAACTC
DNA 2: TTGGCACCCGAGAATTCCA
modifications: constant regions annealed to DNA blockers; guide miR-122 5' phosphate
binding signal (AGO2 L192P): 0.469 fold enrichment over input | binding signal (AGO2 A367P): 0.206 fold enrichment over input | binding signal (AGO2 T357M): 0.606 fold enrichment over input | binding signal (AGO2 F182del): 0.182 fold enrichment over input

B3: GCGTCCTG (ssRNA)
RNA 1: B1 RNA 1 with C30U, U32C
RNA 2: UGGAGUGUGACAAUGGUGUUUG
DNA 1: GATCGTCGGACTGTAGAACTC
DNA 2: TTGGCACCCGAGAATTCCA
modifications: constant regions annealed to DNA blockers; guide miR-122 5' phosphate
binding signal (AGO2 L192P): 0.38 fold enrichment over input | binding signal (AGO2 A367P): 0.156 fold enrichment over input | binding signal (AGO2 T357M): 0.56 fold enrichment over input

B4: GTACTTTG (ssRNA)
RNA 1: B1 RNA 1 with C28U, G29A, C31U
RNA 2: UGGAGUGUGACAAUGGUGUUUG
DNA 1: GATCGTCGGACTGTAGAACTC
DNA 2: TTGGCACCCGAGAATTCCA
modifications: constant regions annealed to DNA blockers; guide miR-122 5' phosphate
binding signal (AGO2 L192P): 0.365 fold enrichment over input | binding signal (AGO2 A367P): 0.121 fold enrichment over input | binding signal (AGO2 T357M): 0.46 fold enrichment over input

B5: ACGCTTTA (ssRNA)
RNA 1: B1 RNA 1 with G27A, C31U, G34A
RNA 2: UGGAGUGUGACAAUGGUGUUUG
DNA 1: GATCGTCGGACTGTAGAACTC
DNA 2: TTGGCACCCGAGAATTCCA
modifications: constant regions annealed to DNA blockers; guide miR-122 5' phosphate
binding signal (AGO2 L192P): 0.468 fold enrichment over input | binding signal (AGO2 A367P): 0.195 fold enrichment over input | binding signal (AGO2 T357M): 0.588 fold enrichment over input | binding signal (AGO2 F182del): 0.135 fold enrichment over input

B6: GTACCTCG (ssRNA)
RNA 1: B1 RNA 1 with C28U, G29A, U33C
RNA 2: UGGAGUGUGACAAUGGUGUUUG
DNA 1: GATCGTCGGACTGTAGAACTC
DNA 2: TTGGCACCCGAGAATTCCA
modifications: constant regions annealed to DNA blockers; guide miR-122 5' phosphate
binding signal (AGO2 L192P): 0.347 fold enrichment over input | binding signal (AGO2 A367P): 0.125 fold enrichment over input | binding signal (AGO2 T357M): 0.419 fold enrichment over input

B7: GCATTCCG (ssRNA)
RNA 1: B1 RNA 1 with G29A, C30U, C31U, U32C, U33C
RNA 2: UGGAGUGUGACAAUGGUGUUUG
DNA 1: GATCGTCGGACTGTAGAACTC
DNA 2: TTGGCACCCGAGAATTCCA
modifications: constant regions annealed to DNA blockers; guide miR-122 5' phosphate
binding signal (AGO2 L192P): 0.436 fold enrichment over input | binding signal (AGO2 A367P): 0.171 fold enrichment over input | binding signal (AGO2 T357M): 0.548 fold enrichment over input

B8: GCGCTCTG (ssRNA)
RNA 1: B1 RNA 1 with C31U, U32C
RNA 2: UGGAGUGUGACAAUGGUGUUUG
DNA 1: GATCGTCGGACTGTAGAACTC
DNA 2: TTGGCACCCGAGAATTCCA
modifications: constant regions annealed to DNA blockers; guide miR-122 5' phosphate
binding signal (AGO2 L192P): 0.371 fold enrichment over input | binding signal (AGO2 A367P): 0.163 fold enrichment over input | binding signal (AGO2 T357M): 0.565 fold enrichment over input

B9: ATATCCCG (ssRNA)
RNA 1: B1 RNA 1 with G27A, C28U, G29A, C30U, U32C, U33C
RNA 2: UGGAGUGUGACAAUGGUGUUUG
DNA 1: GATCGTCGGACTGTAGAACTC
DNA 2: TTGGCACCCGAGAATTCCA
modifications: constant regions annealed to DNA blockers; guide miR-122 5' phosphate
binding signal (AGO2 L192P): 0.335 fold enrichment over input | binding signal (AGO2 T357M): 0.422 fold enrichment over input

B10: ACACTTCG (ssRNA)
RNA 1: B1 RNA 1 with G27A, G29A, C31U, U33C
RNA 2: UGGAGUGUGACAAUGGUGUUUG
DNA 1: GATCGTCGGACTGTAGAACTC
DNA 2: TTGGCACCCGAGAATTCCA
modifications: constant regions annealed to DNA blockers; guide miR-122 5' phosphate
binding signal (AGO2 L192P): 0.433 fold enrichment over input | binding signal (AGO2 A367P): 0.201 fold enrichment over input | binding signal (AGO2 T357M): 0.541 fold enrichment over input | binding signal (AGO2 F182del): 0.152 fold enrichment over input

B11: GTATCCTG (ssRNA)
RNA 1: B1 RNA 1 with C28U, G29A, C30U, U32C
RNA 2: UGGAGUGUGACAAUGGUGUUUG
DNA 1: GATCGTCGGACTGTAGAACTC
DNA 2: TTGGCACCCGAGAATTCCA
modifications: constant regions annealed to DNA blockers; guide miR-122 5' phosphate
binding signal (AGO2 L192P): 0.337 fold enrichment over input | binding signal (AGO2 A367P): 0.123 fold enrichment over input | binding signal (AGO2 T357M): 0.449 fold enrichment over input

B12: GTGCTTTA (ssRNA)
RNA 1: B1 RNA 1 with C28U, C31U, G34A
RNA 2: UGGAGUGUGACAAUGGUGUUUG
DNA 1: GATCGTCGGACTGTAGAACTC
DNA 2: TTGGCACCCGAGAATTCCA
modifications: constant regions annealed to DNA blockers; guide miR-122 5' phosphate
binding signal (AGO2 L192P): 0.489 fold enrichment over input | binding signal (AGO2 A367P): 0.185 fold enrichment over input | binding signal (AGO2 T357M): 0.644 fold enrichment over input

B13: GTATTCTG (ssRNA)
RNA 1: B1 RNA 1 with C28U, G29A, C30U, C31U, U32C
RNA 2: UGGAGUGUGACAAUGGUGUUUG
DNA 1: GATCGTCGGACTGTAGAACTC
DNA 2: TTGGCACCCGAGAATTCCA
modifications: constant regions annealed to DNA blockers; guide miR-122 5' phosphate
binding signal (AGO2 L192P): 0.39 fold enrichment over input | binding signal (AGO2 A367P): 0.139 fold enrichment over input | binding signal (AGO2 T357M): 0.506 fold enrichment over input

B14: ATGCTCTA (ssRNA)
RNA 1: B1 RNA 1 with G27A, C28U, C31U, U32C, G34A
RNA 2: UGGAGUGUGACAAUGGUGUUUG
DNA 1: GATCGTCGGACTGTAGAACTC
DNA 2: TTGGCACCCGAGAATTCCA
modifications: constant regions annealed to DNA blockers; guide miR-122 5' phosphate
binding signal (AGO2 L192P): 0.443 fold enrichment over input | binding signal (AGO2 A367P): 0.171 fold enrichment over input | binding signal (AGO2 T357M): 0.526 fold enrichment over input

B15: GTGCCTCG (ssRNA)
RNA 1: B1 RNA 1 with C28U, U33C
RNA 2: UGGAGUGUGACAAUGGUGUUUG
DNA 1: GATCGTCGGACTGTAGAACTC
DNA 2: TTGGCACCCGAGAATTCCA
modifications: constant regions annealed to DNA blockers; guide miR-122 5' phosphate
binding signal (AGO2 L192P): 0.431 fold enrichment over input | binding signal (AGO2 A367P): 0.162 fold enrichment over input | binding signal (AGO2 T357M): 0.57 fold enrichment over input

B16: GCGTCTTG (ssRNA)
RNA 1: B1 RNA 1 with C30U
RNA 2: UGGAGUGUGACAAUGGUGUUUG
DNA 1: GATCGTCGGACTGTAGAACTC
DNA 2: TTGGCACCCGAGAATTCCA
modifications: constant regions annealed to DNA blockers; guide miR-122 5' phosphate
binding signal (AGO2 L192P): 0.395 fold enrichment over input | binding signal (AGO2 A367P): 0.141 fold enrichment over input | binding signal (AGO2 T357M): 0.547 fold enrichment over input

B17: GTGCCCTG (ssRNA)
RNA 1: B1 RNA 1 with C28U, U32C
RNA 2: UGGAGUGUGACAAUGGUGUUUG
DNA 1: GATCGTCGGACTGTAGAACTC
DNA 2: TTGGCACCCGAGAATTCCA
modifications: constant regions annealed to DNA blockers; guide miR-122 5' phosphate
binding signal (AGO2 L192P): 0.425 fold enrichment over input | binding signal (AGO2 A367P): 0.161 fold enrichment over input | binding signal (AGO2 T357M): 0.581 fold enrichment over input

B18: GCGTCCCG (ssRNA)
RNA 1: B1 RNA 1 with C30U, U32C, U33C
RNA 2: UGGAGUGUGACAAUGGUGUUUG
DNA 1: GATCGTCGGACTGTAGAACTC
DNA 2: TTGGCACCCGAGAATTCCA
modifications: constant regions annealed to DNA blockers; guide miR-122 5' phosphate
binding signal (AGO2 L192P): 0.366 fold enrichment over input | binding signal (AGO2 A367P): 0.15 fold enrichment over input | binding signal (AGO2 T357M): 0.539 fold enrichment over input

B19: GTGCCCCG (ssRNA)
RNA 1: B1 RNA 1 with C28U, U32C, U33C
RNA 2: UGGAGUGUGACAAUGGUGUUUG
DNA 1: GATCGTCGGACTGTAGAACTC
DNA 2: TTGGCACCCGAGAATTCCA
modifications: constant regions annealed to DNA blockers; guide miR-122 5' phosphate
binding signal (AGO2 L192P): 0.406 fold enrichment over input | binding signal (AGO2 A367P): 0.159 fold enrichment over input | binding signal (AGO2 T357M): 0.568 fold enrichment over input

B20: GCACTTCG (ssRNA)
RNA 1: B1 RNA 1 with G29A, C31U, U33C
RNA 2: UGGAGUGUGACAAUGGUGUUUG
DNA 1: GATCGTCGGACTGTAGAACTC
DNA 2: TTGGCACCCGAGAATTCCA
modifications: constant regions annealed to DNA blockers; guide miR-122 5' phosphate
binding signal (AGO2 L192P): 0.348 fold enrichment over input | binding signal (AGO2 A367P): 0.147 fold enrichment over input | binding signal (AGO2 T357M): 0.471 fold enrichment over input

B21: GCGCTTCG (ssRNA)
RNA 1: B1 RNA 1 with C31U, U33C
RNA 2: UGGAGUGUGACAAUGGUGUUUG
DNA 1: GATCGTCGGACTGTAGAACTC
DNA 2: TTGGCACCCGAGAATTCCA
modifications: constant regions annealed to DNA blockers; guide miR-122 5' phosphate
binding signal (AGO2 L192P): 0.354 fold enrichment over input | binding signal (AGO2 A367P): 0.148 fold enrichment over input | binding signal (AGO2 T357M): 0.531 fold enrichment over input

B22: ACACCTCG (ssRNA)
RNA 1: B1 RNA 1 with G27A, G29A, U33C
RNA 2: UGGAGUGUGACAAUGGUGUUUG
DNA 1: GATCGTCGGACTGTAGAACTC
DNA 2: TTGGCACCCGAGAATTCCA
modifications: constant regions annealed to DNA blockers; guide miR-122 5' phosphate
binding signal (AGO2 L192P): 0.412 fold enrichment over input | binding signal (AGO2 A367P): 0.179 fold enrichment over input | binding signal (AGO2 T357M): 0.471 fold enrichment over input | binding signal (AGO2 F182del): 0.256 fold enrichment over input
